Measured values from PubChem BioAssay (NCI).
This is part of a sample that, as a whole, favours compounds with a hit. Of some 79,000 tested, about 15% had one in any assay. Rule as the data show it: active = growth inhibition above about 70%; inactive = the rest.

Columns and labels:
[1] = NCI Yeast Anticancer Drug Screen. Data for the rad50 strain (AID 155);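 also: 0% = growth of vehicle-only cultures of the same strain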; details: S. cerevisiae rad50 strain growth inhibition; at 50.0 µM; active compounds read high
Procedure, shortened: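 Inhibition values express reduced yeast growth in compound-treated cultures relative to vehicle-treated controls.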

[2] = NCI Yeast Anticancer Drug Screen. Data for the mec2-1 strain (AID 157); details: S. cerevisiae mec2-1 strain, at 50.0 µM, active compounds read high
Procedure, shortened: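 mec2-1 yeast strain, carrying an alteration in DNA damage repair or cell cycle control, was exposed to compounds; growth inhibition was measured relative to vehicle-treated controls.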

[3] = NCI Yeast Anticancer Drug Screen. Data for the sgs1 mgt1 strain (AID 161);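 also: 0% = growth of cultures given vehicle only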; details: S. cerevisiae sgs1 mgt1 strain, at 50.0 µM, active compounds read high
Procedure, shortened: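 Percent growth inhibition was derived by comparing compound-exposed mutant yeast with vehicle-exposed cultures. The strain carries alterations in DNA damage repair.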

[4] = NCI Yeast Anticancer Drug Screen. Data for the cln2 rad14 strain (AID 165);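 also: 0% = growth equal to vehicle treated cultures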; details: S. cerevisiae cln2 rad14 strain, at 50.0 µM, active compounds read high
Procedure, shortened: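 Yeast carrying cln2 and rad14 alterations (cell cycle control and DNA damage repair) were exposed to compounds. Growth inhibition was measured against vehicle-treated controls.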

[5] = NCI Yeast Anticancer Drug Screen. Data for the bub3 strain (AID 167); details: S. cerevisiae bub3 mutant strain, at 50.0 µM, active compounds read high
Procedure, shortened: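 Steps: expose the mutant yeast strain to compound; grow alongside vehicle-treated cultures; measure growth; express inhibition against the vehicle cultures.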

[6] = NCI Yeast Anticancer Drug Screen. Data for the mlh1 rad18 strain (AID 175); details: S. cerevisiae mlh1 rad18 strain growth inhibition; at 50.0 µM; active compounds read high
Procedure, shortened: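 Growth inhibition of the yeast strain was measured after compound exposure and expressed relative to vehicle-treated controls. The strain carries defined defects in DNA damage repair.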

Measured: growth inhibition

CC(=O)Oc1cccc2c1C(=O)C1CC(O)C3(C=O)OC(C)(C)OC2(C)C13 (stereo unspecified)
inactive: [1] 8.45% | [2] -2.6% | [3] 5.95% | [4] 4.7% | [5] -3.45% | [6] 3.6%

O=C1C2Nc3ccccc3N=C2OC1c1ccc(Cl)c(Cl)c1 (stereo unspecified)
inactive: [1] 10.1% | [2] -5.35% | [3] 15.7% | [4] 7% | [5] -4.8% | [6] 24.6%

CCOC(=O)[C@H]1Nc2c(cccc2[N+](=O)[O-])[C@H]2OCC[C@@H]12
inactive: [1] -12.8% | [2] -22.3% | [3] -0.45% | [4] 11.4% | [5] -22.6% | [6] -26.9%

CCOC(=O)c1c(OC)ccc2ccccc12
inactive: [1] 13.3% | [2] 10.7% | [3] 4% | [4] -29.9% | [5] 21.6% | [6] 0.35%

CN(C)S(=O)(=O)c1ccc(N)c([N+](=O)[O-])c1
inactive: [1] -0.2% | [2] 10.7% | [3] -7.75% | [4] -5.05% | [5] 7.55% | [6] 14.3%

Cc1ccc(OS(=O)(=O)NC(=O)NCc2ccco2)cc1
inactive: [1] 18.8% | [2] 4.9% | [3] 7.7% | [4] 8.9% | [5] 3.95% | [6] 4.35%

CCN1CC(C(=O)NC(C)C(=O)O)Cc2ccccc21 (stereo unspecified)
inactive: [1] 7.2% | [2] -1.25% | [3] 9.15% | [4] -31% | [5] 1.45% | [6] -8%

O=C(NNC(=S)Nc1ccccc1)c1nsc2ccccc12
inactive: [1] 43.5% | [2] 12.2% | [3] 35% | [4] 29.4% | [5] 28% | [6] 23.4%

CC(=O)N1CCc2[nH]c3ccccc3c2CC1
inactive: [1] 10.9% | [2] -7.05% | [3] -4.55% | [4] 21.8% | [5] -3.1% | [6] 16.2%

CCCCCc1[nH]c(=O)[nH]c(=O)c1S(=O)(=O)N1CCCCC1
inactive: [1] 0.15% | [2] 28.4% | [3] 18.7% | [4] 3.4% | [5] 25.9% | [6] 18.2%

CCOC(=O)C1CC(=O)c2cc(OC)c(OC)cc2C1c1ccc(OC)c(OC)c1 (stereo unspecified)
inactive: [1] 1.85% | [2] -14.1% | [3] 0.1% | [4] -29.7% | [5] 13.8% | [6] -26.4%

COC(=O)[C@H](Cc1c[nH]c2ccccc12)NP(=O)(O)OCC1C=CC(n2cc(C)c(=O)[nH]c2=O)O1 (stereo partly specified)
inactive: [1] -8.5% | [2] -7.75% | [3] -9.6% | [4] 6.8% | [5] -13.1% | [6] -49.7%

COC(=O)C(=O)C(C(=O)C(=O)Nc1cccc([N+](=O)[O-])c1)c1nc2ccc(Cl)cc2[nH]c1=O (stereo unspecified)
inactive: [1] 15% | [2] -22.2% | [3] 14.2% | [4] -19.1% | [5] -1.5% | [6] 0.2%

COC(=O)C1C(=O)c2ccccc2C(C)C1c1ccccc1C (stereo unspecified)
inactive: [1] 5% | [2] 41.4% | [3] 26.2% | [4] 4.15% | [5] 55.8% | [6] 27.6%

NCC1CCC(C(=O)O)CC1 (stereo unspecified)
inactive: [1] -14.4% | [2] -9.35% | [3] -10% | [4] -20.9% | [5] -24.9% | [6] -21.6%

c1ccn2cncc2c1
inactive: [1] 17% | [2] 17% | [3] 13.1% | [4] 23.1% | [5] 20.7% | [6] 15.1%

O=C1CNS(=O)(=O)N1
inactive: [1] -18.9% | [2] 8.45% | [3] -16.5% | [4] 10.2% | [5] -16.4% | [6] -7.85%

CCN(CC)C(=O)CCC(=O)O
inactive: [1] 0.4% | [2] -13.3% | [3] -14.7% | [4] 3.3% | [5] 0.55% | [6] 24.7%

C[n+]1cccc(C(=O)O)c1
inactive: [1] 5.25% | [2] 2.75% | [3] 8.65% | [4] -9.05% | [5] 17.8% | [6] 10.1%

CC(=O)OCc1ccc(C)cc1
inactive: [1] -9.05% | [2] 6.6% | [3] -12.7% | [4] -32.8% | [5] -14.9% | [6] 0.3%

CS(=O)(=O)OCCCSCCSCCCOS(C)(=O)=O
inactive: [1] -4% | [2] -0.05% | [3] 3.1% | [4] -4.8% | [5] -11.2% | [6] -10.1%

CN(C)CCCN(c1nc2cc(Cl)ccc2o1)c1nc2cc(Cl)ccc2o1
inactive: [1] 33.7% | [2] 17.1% | [3] 36.1% | [4] 52.9% | [5] 8.7% | [6] 48.5%

CC(=O)NCCc1[nH]cnc1N=Nc1ccc(Br)cc1
inactive: [1] 0.95% | [2] 39.4% | [3] 14.7% | [4] -6.15% | [5] 52.1% | [6] 27.3%

Cc1ccc(-c2nnc(C)o2)cc1
inactive: [1] 5.55% | [2] -6.65% | [3] -7.85% | [4] -35.6% | [5] 13.3% | [6] 6.2%

C=C(Cl)COC(=O)C(C)O (stereo unspecified)
inactive: [1] 3% | [2] -12.2% | [3] -7.55% | [4] 24.4% | [5] -7.4% | [6] 8.95%

COC(=O)c1ccc(-n2c(C)nc(=O)c(-c3ccccc3)c2C)cc1
inactive: [1] -6.85% | [2] -33.4% | [3] 12.4% | [4] 11.9% | [5] 0.95% | [6] 7.65%

CC(C)=C1CC(=O)NC1=O
inactive: [1] -10.8% | [2] 17.1% | [3] -3.2% | [4] 6.35% | [5] -6.05% | [6] 0.55%

NC(CCSc1ccccc1)C(=O)O (stereo unspecified)
inactive: [1] -0.7% | [2] 8.35% | [3] -9.85% | [4] -34.5% | [5] -29.3% | [6] -5.45%

CN1CCCC(CO)C1 (stereo unspecified)
inactive: [1] -10.8% | [2] -10.2% | [3] -7.65% | [4] 6.95% | [5] 7.75% | [6] -5.3%

CC(=O)c1ccc2c(Br)ccc3c2c1CC3
inactive: [1] 12.3% | [2] 10.3% | [3] 4.25% | [4] 10.4% | [5] 16.1% | [6] 9.55%

Nc1ncnc(N)c1NC(=O)CCCc1ccccc1
inactive: [1] 5.85% | [2] 18.6% | [3] -2.95% | [4] 1% | [5] 33.5% | [6] 15.9%

O=C(CNc1ccccc1[N+](=O)[O-])Nn1cnc2ccc(S(=O)(=O)Nc3ccccc3[N+](=O)[O-])cc2c1=O
inactive: [1] 25.8% | [2] -1.25% | [3] 39.8% | [4] 15.1% | [5] 21.2% | [6] 28.5%

Cc1[nH]c(C)c2ccc(=O)ccc12
inactive: [1] -51.4% | [2] -8.35% | [3] -16.6% | [4] -58.2% | [5] -2% | [6] -7.65%

O=C(Cn1c(=O)oc2ccc(C(=O)c3cccc(Cl)c3)cc21)c1ccccc1
inactive: [1] -47.4% | [2] -3.15% | [3] -20.6% | [4] -19.5% | [5] 11.3% | [6] -28.1%

C[OH2+].[Cl][Cu+].[Cl][Cu+].[NH-]CCC([OH2+])CC[NH-]
inactive: [1] -9.1% | [2] -12.2% | [3] -14.4% | [4] -57.5% | [5] -2.8% | [6] 8.2%

CCOC(=O)C(NC(=O)OC(C)(C)C)C(=O)OCC
inactive: [1] -43.2% | [2] -90.8% | [3] -33.1% | [4] -28.9% | [5] 2.6% | [6] -27.4%

Cc1ccccc1NC(=O)CSc1nnc(Cc2ccccc2)o1
inactive: [1] -15.3% | [2] -20.6% | [3] -36.8% | [4] -13.5% | [5] -33.8% | [6] -35.5%

Fc1cccc2nc(-c3ccccc3)cc(OCc3ccccc3)c12
inactive: [1] 0.9% | [2] 8.3% | [3] -30.6% | [4] -1% | [5] 11.8% | [6] -3.4%

O=C(O)c1cc(-c2ccccc2O)nc2ccccc12
inactive: [1] -19.5% | [2] -7.1% | [3] -5.2% | [4] 16.3% | [5] -1.35% | [6] -1.5%

N=c1c(C(=O)O)cccn1O
inactive: [1] 8.1% | [2] -5.1% | [3] 9.1% | [4] -50.9% | [5] -6.55% | [6] 4.9%

[Cl][Tb]([Cl])[Cl]
inactive: [1] 16.4% | [2] 8% | [3] 31.8% | [4] 40.1% | [5] 37.2% | [6] 29%
